Chronic BCR inh: qHTS Assay to Find Inhibitors of Chronic Active B-Cell Receptor Signaling; ABC-DLBCL IkBa-CBG/CBR reporter, luminescence ratio, 4 h; Potency, µM (doses to about 46.1 µM), for inactives: at the highest dose activity change, negative = inhibition, most hits filed as inhibitors; 0.05% of 340,000 active; active means well fitted inhibition curve with a large enough effect in the signal ratio, with a control signal flat, not every such curve was filed as active; inconclusive means small, poorly fitted or top-dose-only effect, or effect the other way, or a change in a side signal; the % refers to the signal ratio;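 further: potency means the concentration at half of the fitted maximal effect; plate controls were basal doxycycline-induced cells for no effect and cells given 10 µM MG132 for full effect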
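Compounds up to 46 uM were incubated four hours with TMD8 cells whose green CBG68 luciferase is fused to IkappaBalpha; red CBR luminescence normalised the signal, and concentration-effect curves were fitted to fusion, red and ratio data.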
DRD3 agonist: qHTS of D3 Dopamine Receptor Agonist: qHTS; D(3) dopamine receptor (Homo sapiens), P35462; D3R DiscoveRx beta-arrestin cells, luminescence, 90 min; max activation, %; 0.58% of 410,000 active; AID 652048, 2013; in the data active means max activation above about 30%; further: 0% is about no effect
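Agonist-mode cell screen: cells plated at 1500/well and incubated overnight at 37 °C, then exposed to library compounds for 90 min at 37 °C. Detection reagent was added for 30–60 min at room temperature, and luminescence was read.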
D3 antag: qHTS of D3 Dopamine Receptor Antagonist: qHTS | D(3) dopamine receptor (Homo sapiens), P35462 | D3R cells, DiscoveRx beta-arrestin luminescence, antagonist mode; stronger effect = lower value | max response, negative = inhibition, % | 2.5% of 360,000 active; in the data active means max response below about -50%; inconclusive means no clear call, values can overlap the other calls; further: on the % scale 0 is the no-effect control and ±100 the full control effect
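Cells expressing the human receptor were seeded at 1500 cells/well, incubated overnight at 37 degrees C in 5% CO2, then exposed to library compounds with dopamine controls for 90 minutes at 37 degrees C before luminescent detection.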
D1 agonist: Allosteric Agonists of the Human D1 Dopamine Receptor: qHTS; D(1A) dopamine receptor (Homo sapiens), P21728; HEK293 T-REx D1 cells, calcium flux, agonist mode; activation, % at 2 µM; 1% of 360,000 active; AID 504660, 2011; in the data active means activation above about 30%; further: 0% is about no effect
Target sequence (P21728 whole entry, looked up): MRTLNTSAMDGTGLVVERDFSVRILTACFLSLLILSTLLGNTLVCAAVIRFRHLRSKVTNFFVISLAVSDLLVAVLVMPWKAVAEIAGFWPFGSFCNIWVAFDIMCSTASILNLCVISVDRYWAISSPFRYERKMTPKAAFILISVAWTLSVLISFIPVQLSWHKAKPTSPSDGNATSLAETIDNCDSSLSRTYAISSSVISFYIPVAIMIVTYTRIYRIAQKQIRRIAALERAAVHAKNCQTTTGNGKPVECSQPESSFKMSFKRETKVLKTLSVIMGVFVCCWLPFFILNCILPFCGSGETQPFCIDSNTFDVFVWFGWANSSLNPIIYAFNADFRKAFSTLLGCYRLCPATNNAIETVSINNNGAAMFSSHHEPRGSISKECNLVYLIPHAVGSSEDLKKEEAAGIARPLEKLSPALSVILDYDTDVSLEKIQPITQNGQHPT
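Tetracycline-induced HEK293 TREx D1 cells, force-coupled to calcium signalling, were dye-loaded with a no-wash calcium kit. Compound was pin-added after a 10 s baseline. Fluorescence was read kinetically at 1 cycle/s for 180 s, with calcium rises flagged as agonism.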
D1 antag: Antagonist of Human D 1 Dopamine Receptor: qHTS; D(1A) dopamine receptor (Homo sapiens), P21728; HEK293 TREx D1 cells, calcium flux, dopamine EC80; stronger effect = lower value; activity change, negative = inhibition, % at 10 µM; 3.2% of 360,000 active; AID 504652, 2011; in the data active means activity change below about -30%; further: on the % scale 0 is the no-effect control and ±100 the full control effect
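Compound effects on dopamine-evoked calcium signalling were measured in tetracycline-induced HEK293 Trex D1 cells. Dopamine at EC80 followed a 180 s compound pre-read, and fluorescence was tracked kinetically for 180 s more.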
D1 potentiator: Potentiators of Human D1 Dopamine Receptor: qHTS | HEK293 TREx D1 cells, calcium flux, dopamine EC20 potentiation | 0.036% of 360,000 active | potentiation, % at 10 µM; in the data active means potentiation above about 30%; further: 0% is about no effect
* marks the source's active call; other numbers are inactive results; ? = inconclusive; nt = no result shown; ! = a repeat was not active. Sampled rows, rich in hits. Any-hit rate of the full collection: about 6%.

SMILES	Chronic BCR inh	DRD3 agonist	D3 antag	D1 agonist	D1 antag	D1 potentiator
COC(=O)c1ccc(S(=O)(=O)N(Cc2ccccc2)Cc2ccccc2)n1C	-19%	0	33	11	-40*	-4
Cn1c(NCCc2ccncc2)nc2cc(-c3ccccc3)sc2c1=O	nt	1	-9	nt	nt	nt
Cc1ccccc1-c1ncc(CN2CCC(CO)(CCCc3ccccc3)CC2)cn1	2%	-15	-26	10	-55*	-3
NC(=O)C1c2ccccc2Oc2ccccc21	-2%	7	4	0	2	-6
Cc1ccc(CNc2nc3ccccc3n3cnnc23)cc1	?	6	-6	-1	-37*!	-4
Oc1ccc2ccccc2c1/C=N/Nc1nnc(-c2ncc[nH]2)c2ccccc12	?	11	60	36*	18	-4
Cc1nn(-c2ccc(N3CCCC3)nn2)c(C)c1CCC(=O)NCc1ccccc1F	nt	-2	nt	0	-5	-4
CCCC(=O)Nc1nnc(-c2ccco2)s1	?	4	-66*	0	1	-1
CC(C)OCCCN1C(=O)c2[nH]nc(-c3ccccc3O)c2C1c1cccc(OCc2ccccc2)c1 (stereo not given)	nt	30*	nt	6	6	3
CC(C)(C)c1ccc(OCC(O)CN2CCN(C(=O)c3ccccc3)CC2)cc1 (stereo not given)	0%	-11	13	5	-3	-4
COc1ccccc1CNc1ccc(Br)cn1	-1%	33*	7	3	3	6
CC1Cc2cc(S(=O)(=O)CCC(=O)Nc3ccc(Cl)cc3F)ccc2N1C(=O)C1CC1 (stereo not given)	nt	8	nt	4	-13	-3
CCNC(=O)C1(C)CCN(C(=O)c2cc(F)ccc2C)C1 (stereo not given)	nt	-28	-5	nt	nt	nt
COc1ccc(OC)c(NC(=O)C2(C)CCN2Cc2ccc(OC)c3ccccc23)c1 (stereo not given)	nt	7	8	nt	nt	nt
CO[C@H]1C=CO[C@@]2(C)Oc3c(C)c(O)c4c(O)c(c5c(c4c3C2=O)=NC2(CCN(CC(C)C)CC2)N=5)NC(=O)/C(C)=C\C=C/[C@H](C)[C@H](O)[C@@H](C)[C@@H](O)[C@@H](C)[C@H](OC(C)=O)[C@@H]1C	nt	8	nt	nt	nt	nt
CN(Cc1ccccc1)C(=O)c1ncn(C)c1C(=O)N(C)Cc1ccccc1	0%	1	-7	0	-20	3
C/C=C/c1ccc(OCCCCN2CCN(CC)CC2)c(OC)c1	-14%	-12	-30	0	-33*	-3
O=C(CSc1ncc(CO)n1Cc1ccccc1)Nc1ccc(C(F)(F)F)cc1	nt	-9	nt	8	-22	-2
Oc1ccc(Nc2nc(-c3ccccc3)nc3ccccc23)cc1	?	-4	13	1	-19	-4
O=C1/C(=C/c2ccc(Br)cc2)Oc2cc(O)ccc21	?	13	25	45*	-10	-6
C#CCOCCOCCOCCNc1nc(N2CCN(C(=O)Cn3cc(CCO)nn3)CC2)nc(N2CCN(C(=O)[C@H]([C@@H](C)CC)n3cc(CCCN=C(N)N)nn3)CC2)n1	nt	53*	-3	nt	nt	nt
CCOc1ccc(NC(=O)c2nc(S(=O)(=O)Cc3ccccc3F)ncc2Cl)cc1	nt	-26	nt	1	-29	-4
CCNC(=O)C1(C)CCN(C(=O)c2ccccc2F)C1 (stereo not given)	nt	5	14	nt	nt	nt
CC1(C)CC(C(CCN(Cc2ccccc2)C(=O)c2ccco2)c2ccc(F)cc2)CCO1 (stereo not given)	7%	48*	35	3	-17	-12
CCCCCCCCNCCS(=O)(=O)NC1CCCCC1	nt	-37	-91*	nt	nt	nt
SMILES	Chronic BCR inh	DRD3 agonist	D3 antag	D1 agonist	D1 antag	D1 potentiator
Cc1cc(N/C(=N\S(=O)(=O)c2ccc(F)cc2F)c2ccccc2)no1	?	7	15	0	nt	0
COc1cccc(CNC(=O)c2c(C)oc3ncnc(N4CCOCC4)c23)c1	nt	3	nt	-1	7	0
CN(C)C(=O)CCSC(SCCC(=O)O)c1cccc(/C=C/c2ccc3ccc(Cl)cc3n2)c1 (stereo not given)	nt	-1	nt	nt	nt	nt
CCN(CC)c1ccc(-n2nc3cc(C)c(NC(=O)c4ccccc4F)cc3n2)cc1	nt	-9	nt	0	-5	1
CC(C)CN1C(=O)C(=O)N(CC(=O)NCc2ccc3c(c2)OCO3)C1=O	-13%	-3	-52*	0	6	3
CN1CCc2c(sc3c2C(=O)NC(c2ccc(OC(=O)c4ccc(Cl)cc4)cc2)N3)C1 (stereo not given)	nt	-30	nt	145*	0	1
Cc1ccc(CNC(=O)c2cc(=O)c3ccc(C)cc3o2)cc1	3%	16	1	5	-2	-2
